Compound activity (PubChem BioAssay)
ELG1 repair inh: blocks ELG1-dependent DNA repair in HEK293T cells; Potency, µM (top dose mostly 46.1 µM), for inactives: top-dose activity change, negative = inhibition, hits mostly inhibitors; HEK293T ELG1-luciferase reporter, luminescence, 16 h; DNA damage induced by 5-fluorouridine; hit rate 2.3% among 330,000; also: potency is read from the fitted curve at half-maximal effect; nearly all actives have a fitted effect of over 55% in size
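Luminescence from the luciferase reporter, measured 30 min after ONE-Glo reagent at room temperature, was the read-out. Beforehand, 2,000 cells per well were exposed for 16 hr at 37 °C to 5-fluorouridine together with compound or vehicle.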
HT1080 IDH1KD tx: HT-1080 IDH1 knockdown cell toxicity (counter line); HT-1080 IDH1 knockdown viability, ATP luminescence, 48 h; Potency, µM (highest dose often 46.1 µM), inactives show at the highest dose activity, negative = toxicity, usual class: cytotoxic; hit rate 2% among 360,000; AID 686971;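 also: potency is read from the fitted curve at half-maximal effect; 0% = DMSO wells and -100% = cell-free medium wells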
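Using the IDH1-knockdown HT-1080 line run in the same batch and compound series as the NT line, viability after 48 h at 37 °C was determined by CellTiter-Glo luminescence and expressed as % activity.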
HT1080NT lethal: kills 2HG-producing HT-1080-NT fibrosarcoma cells; HT-1080-NT fibrosarcoma viability, CellTiter-Glo ATP luminescence, 48 h; Potency, µM (highest dose often 46.1 µM), for inactives: top-dose activity, negative = less viability, usual class: cytotoxic; hit rate 1.6% among 360,000;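 also: NT is the 2HG producing partner of a matched IDH1 knockdown line; potency is read from the fitted curve at half-maximal effect; 0% = DMSO-treated cells and -100% = media-only wells without cells; nearly all actives have a fitted effect of over 55% in size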
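Viability by CellTiter-Glo luminescence after 48 h compound exposure at 37C of HT-1080-NT cells (750/well, RPMI, 5% FBS). % activity scaled between DMSO wells and medium-only wells, then curve-fitted and categorized by curve class.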
TDP1 cell noCPT: qHTS for Inhibitors of human tyrosyl-DNA phosphodiesterase 1 (TDP1): qHTS in cells in absence of CPT | hit rate 15% among 420,000 | DT40 Tdp1-/- hTDP1 cells, no CPT, ATP luminescence, 48 h | Potency, µM (titrated, usually from 46.2 µM), inactives show at the highest dose activity change, negative = growth inhibition, most hits filed as inhibitors; also: potency is read from the fitted curve at half-maximal effect; nearly all actives have a fitted effect of over 55% in size
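Chicken DT40 Tdp1-/- cells stably complemented with human TDP1 were seeded at 400 cells/well with DMSO in place of 20 nM camptothecin. After compound pinning, cells grew at least 48 hr at 37 °C; viability read by CellTiter-Glo luminescence.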
DT40 TDP1 CPT: DT40-hTDP1 cell growth loss with CPT | hit rate 12% among 420,000 | AID 686979 | chicken DT40 Tdp1-/-;hTDP1 cells + 20 nM CPT, ATP luminescence, 48 h | Potency, µM (titrated, usually from 46.2 µM), for the others: at the highest dose activity change, negative = growth inhibition, most hits filed as inhibitors; also: potency is read from the fitted curve at half-maximal effect; nearly all actives have a fitted effect of over 55% in size
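Cell growth measured by CellTiter-Glo luminescence after a minimum 48 h, 37 C compound exposure with 20 nM CPT in Tdp1-knockout DT40 cells stably expressing hTDP1, seeded 400/well; qHTS titration format.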
IL-1B inflam inh: blocks inflammasome-driven IL-1 beta release; THP-1 LPS/ATP IL-1B secretion, AlphaLISA, 16 h; stronger effect = lower value; activity change, % at 57.5 µM; hit rate 4.7% among 360,000; in the data active = activity change below about -50%; inconclusive = mostly about -30% to -49%
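THP-1 cells pretreated 1 hr with compounds (up to 57.5 uM final), then stimulated with LPS (250 ng/mL final) plus ATP (1.25 mM final); secreted IL-1B measured by AlphaLISA after 16 hr, decreased signal indicating inhibition.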
* = called active by the depositor; ? = inconclusive; nt = no result shown; ! = a repeat was not active; [ ] = dose if it differs, or a comment. Most compounds without a hit are left out; they make up all but 19% or so of the library. Unless noted, calls follow the shape of the dose curve; as a rule, active = well fitted curve in the direction sought with a large enough effect; inconclusive = small, poorly fitted or top-dose-only effect, or another doubt; inactive = no such curve, though single readings can be large; an effect the other way counts as inactive or inconclusive. Unless noted, % is scaled to controls: 0 for no effect and ±100 for the full control effect.

SMILES | ELG1 repair inh | HT1080 IDH1KD tx | HT1080NT lethal | TDP1 cell noCPT | DT40 TDP1 CPT | IL-1B inflam inh
Cc1coc2cc3oc(=O)c(CCC(=O)NC4CC4)c(C)c3cc12 | 16.2% | -0.1% | 0.1% | 13µM* | 16.4µM* | -14.0
Cc1noc(NS(=O)(=O)c2ccc(N/C=C\C(=O)c3ccc(Br)cc3)cc2)c1C | ? | 2.5% | -11.2% | -8.5% | -11.5% | 43.7
Nc1c(C(=O)NCc2ccc(Cl)cc2)sc2nc(-c3ccc(F)cc3)ccc12 | nt | nt | nt | 20.6µM* | 18.4µM* | nt
Cc1cc(C)c(NC(=O)C(=O)NCCc2csc(-c3ccc(F)cc3)n2)c(C)c1 | nt | nt | nt | 16.4µM* | 18.4µM* | nt
Cc1ccc(OCc2cn3cccnc3n2)cc1 | ? | 5.2% | -1.7% | -3.8% | -14.7% | 0.0
COC(=O)[C@H](CCSC)NC(=O)Cn1cnc(C(=O)Nc2ccc(C)c(C)c2)n1 | ? | -10.0% | -11.0% | -25.8% | -23.2% | 16.1
CCc1cc(C(=O)NCC(c2cccs2)N2CCOCC2)sc1C (stereo unspecified) | 7.1% | -8.3% | -7.1% | 23.1µM* | ? | 12.2
COc1cc(Cl)c(CNC[C@H]2O[C@@H](n3cnc4c(=O)[nH]c(N)nc43)[C@H](O)[C@@H]2O)c(Cl)c1O | nt | 27.0% | 19.9% | 34.7% | 0.4% | 14.5
CCOC(=O)c1ccc(NC(=O)N2CCc3ccccc32)cc1 | ? | ? | ? | -23.6% | -26.8% | -0.3
Cc1cc(N)n(-c2nc(-c3cccnc3)nc3ccccc23)n1 | ? | -11.0% | -3.9% | 18.4µM* | 25.9µM* | ?
Cc1ccc(/C=c2\sc3n(c2=O)CN(c2cccc(Br)c2)CN=3)o1 | -9.6% | 5.0% | -0.7% | -19.8% | -26.3% | -50.9*
CCOc1ccccc1CNC(=O)c1nc(-c2ccc(Cl)cc2)n2c1CCCCC2 | nt | nt | nt | ? | 23.1µM* | nt
CCOc1ccc(NC(=O)C2CCN(S(=O)(=O)c3ccc4c(c3)CC(C)N4C(C)=O)CC2)cc1 (stereo unspecified) | -26.0% | -8.0% | -2.6% | ? | ? | 51.6
O=C(CC1CCCCC1)N1CCCC(c2nc(-c3ccc(S(=O)(=O)N4CCCC4)cc3)no2)C1 (stereo unspecified) | ? | -15.4% | ? | 15.8µM* | 23.1µM* | -77.2*
c1cncc(-c2nc(N3CCOCC3)c3ccccc3n2)c1 | -7.6% | -26.1% | ? | 35.5µM* | ? | ?
C=C1CC[C@@H]2[C@](C)(CO)[C@H](O)CC[C@@]2(C)[C@@H]1C/C=C1/C(=O)OCC1O (stereo partly specified) | nt | ? | ? | 8.2µM* | 14.6µM* | -87.2*
O=C(Cn1cccc1C(=O)c1ccccc1)NCc1ccc(F)cc1 | 10.4% | 18.0% | 2.0% | 0.6% | -1.1% | -2.8
Cc1cccc(N2CCN(C(=O)c3cccc(N4C(=O)C5CC=CC(C)C5C4=O)c3)CC2)c1C (stereo unspecified) | 23.1µM* | -14.5% | 1.2% | 23.1µM* | ? | -12.7
O=C(COC(=O)c1cnc(Cl)c(Cl)c1)NC1CC1 | ? | -1.1% | -0.6% | -2.2% | 5.6% | ?
Cc1ccsc1C(=O)N1CCC1(C)C(=O)NCc1cccnc1 (stereo unspecified) | nt | 22.3% | 19.2% | 1.4% | 0.2% | 20.1
CCOC(=O)C1=C(N)OC2=C(C(=O)CC(C)C2)C1c1cccnc1 (stereo unspecified) | 1.2% | 9.3% | 4.6% | -19.1% | 15.6% | 14.8
Cn1c(=O)[nH]c(=O)c2c1nc(N1CCCC1)n2CCCSc1nnnn1-c1ccccc1 | ? | -0.4% | -2.0% | 16.4µM* | 20.6µM* | 0.0
CCOc1ccc2nc(NC(=O)CSC3=NCCS3)sc2c1 | -0.6% | -7.4% | -6.2% | ? | 23.1µM* | -92.1*
CCn1c2ccccc2c2cnc(N=CN(C)C)c(C#N)c21 | ? | -0.6% | -4.1% | 14.6µM* | ? | -9.4
CC(C)CC(C(=O)NCCc1ccccc1)N1Cc2ccccc2C1=O (stereo unspecified) | nt | nt | nt | 20.6µM* | ? | nt
SMILES | ELG1 repair inh | HT1080 IDH1KD tx | HT1080NT lethal | TDP1 cell noCPT | DT40 TDP1 CPT | IL-1B inflam inh
CCOC(=O)c1cnc(Nc2nc3ccccc3o2)nc1CSc1ncccn1 | nt | -0.8% | -3.4% | ? | -28.0% | -6.9
C=C1C(=O)OC2C=C(CO)CCC=C(CO)CC(OC(=O)C(C)C)C12 (stereo unspecified) | nt | 13µM* | -0.5% | 2.91µM* | 2.91µM* | -100.9*
Cc1cccc2sc(N(CCN(C)C)C(=O)C3CCN(S(=O)(=O)c4cccs4)CC3)nc12 | -15.6% | -10.9% | -9.4% | 18.4µM* | ? | -61.2*
COC(=O)c1c(NC(=O)CN2C(=O)NC3(CCC(C)CC3)C2=O)sc2c1CCC2 (stereo unspecified) | ? | -2.5% | -1.6% | 16.4µM* | 14.6µM* | 15.9
CC1CCN(c2nc3c(c(=O)n(C)c(=O)n3C)n2Cc2ccccc2)CC1 | -19.5% | -3.1%[9.24 µM] | -14.2% | ? | -26.4% | -61.6*
O=C(c1cc2c(=O)oc3ccccc3c2s1)N1CCN(c2cccc(Cl)c2)CC1 | nt | nt | nt | 1.1% | -19.5% | nt
CC(C)C[C@@H]1COc2cc(N3CCC[C@H]3CO)ccc2S(=O)(=O)N1 | nt | 1.3% | 16.1% | -18.4% | -12.0% | 19.5
Cc1cc(N)n(-c2ccccc2)n1 | 14.3% | 2.2% | -1.7% | 1.6% | -9.7% | -6.6
Cc1ccc(N2CCN(C(=O)c3ccccc3NC(=O)C3CC=CCC3C(=O)O)CC2)cc1 (stereo unspecified) | 16.8% | -0.8%[9.24 µM] | -0.8% | -13.7% | -14.9% | 43.5
Cn1c(=O)c2c(O)c(C=Nc3ccc(F)cc3)c(=O)n(C)c2n(C)c1=O | 1.4% | 17.9% | 15.8% | -14.9% | -25.7% | 11.3
CC(OC(=O)c1ccccc1NS(=O)(=O)c1cccc(C(F)(F)F)c1)C(=O)N(C)Cc1ccccc1 (stereo unspecified) | -18.1% | 0.1% | -7.2% | 23.1µM* | ? | -22.7
CN1C(=O)C(C)(C)c2cc(S(=O)(=O)N3CCCC(C(=O)Nc4ccc(Cl)cc4)C3)ccc21 (stereo unspecified) | ? | -6.5% | -20.1% | 18.4µM* | ? | -12.1
Cc1nc(NC(=O)C(C)(C)C)sc1C(=O)Cn1cc(CCCC#N)nn1 | nt | 11.4% | 13.8% | -19.7% | 1.3% | 2.5
Cc1ccc(C(=O)N2CCN(c3ccc4c(c3)C3CC4CCN3C(=O)OCc3ccccc3)CC2)cc1 (stereo unspecified) | nt | ? | ? | 14.6µM* | 16.4µM* | -4.3
O=C(Nc1ccccc1)c1cc(C2COCCN2C(=O)c2cccs2)on1 (stereo unspecified) | nt | 0.0% | 9.0% | -21.6% | -16.9% | 87.0
COc1cc(C=O)ccc1OC(=O)Nc1ccccc1 | nt | 11.9% | 15.5% | -5.6% | -3.9% | -8.5
C(=NN=C1c2ccccc2-c2ccccc21)c1ccc2c(c1)OCO2 | nt | 1.4% | 0.2% | -24.5% | ? | -6.3
CCC(C)(C)C1CCC2(CC1)NC(=O)N(CC(=O)NC(C)CCc1ccccc1)C2=O (stereo unspecified) | 0.8% | -3.0% | -2.9% | 11.6µM* | ? | -4.7
